Test results: PubChem BioAssay (NCATS)
Inconclusive results are not listed. The source made the active and inactive calls. Calls follow the shape of the dose curve; as a rule, active = well fitted cell-killing curve with a large enough effect; inconclusive = small, poorly fitted or top-dose-only effect, or effect the other way; inactive = no such curve, though single readings can be large or run the other way.

Key:
[1] = Quantitative High-Throughput drug screen in 47 multiple myeloma cell lines against the NCATS MIPE library collection: XG6_PLB cell viability assay (AID 1919865); also: nearly all actives have a fitted effect of over 40% in size
Procedure, shortened: (§1)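 Cells were exposed to library compounds for 48 hours, after which ATP was measured by CellTiter-Glo. Signal was taken as median relative luminescence units.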

[2] = Quantitative High-Throughput drug screen in 47 multiple myeloma cell lines against the NCATS MIPE library collection: XG1_PLB cell viability assay (AID 1919866); also: nearly all actives have a fitted effect of over 35% in size
Procedure, shortened: as §1

[3] = Quantitative High-Throughput drug screen in 47 multiple myeloma cell lines against the NCATS MIPE library collection: VP6_DJ cell viability assay (AID 1919867); also: nearly all actives have a fitted effect of over 40% in size
Procedure, shortened: as §1

[4] = Quantitative High-Throughput drug screen in 47 multiple myeloma cell lines against the NCATS MIPE library collection: UTMC2_PLB cell viability assay (AID 1919868); conditions: CellTiter-Glo ATP luminescence, 48 h; viability (% of DMSO control): at 45.8 µM (top of the series); also: nearly all actives have a fitted effect of over 55% in size;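 as to viability (% of DMSO control): 100% = DMSO-only wells and 0% = media-only wells without cells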
Procedure, shortened: as §1

[5] = Quantitative High-Throughput drug screen in 47 multiple myeloma cell lines against the NCATS MIPE library collection: PE2_PLB cell viability assay (AID 1919869); also: nearly all actives have a fitted effect of over 35% in size
Procedure, shortened: as §1

[6] = Quantitative High-Throughput drug screen in 47 multiple myeloma cell lines against the NCATS MIPE library collection: PCM6_Riken cell viability assay (AID 1919870); also: nearly all actives have a fitted effect of over 30% in size
Procedure, shortened: as §1

[7] = Quantitative High-Throughput drug screen in 47 multiple myeloma cell lines against the NCATS MIPE library collection: OPM2_DSMZ cell viability assay (AID 1919872); also: nearly all actives have a fitted effect of over 30% in size
Procedure, shortened: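 Viability readout: CellTiter-Glo luminescence following 5 min room-temperature incubation with reagent. Prior exposure: 48 h, 37C, humidified 5% CO2, 500 cells per well.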

[8] = Quantitative High-Throughput drug screen in 47 multiple myeloma cell lines against the NCATS MIPE library collection: RPMI8226_ATCC cell viability assay (AID 1919871); also: nearly all actives have a fitted effect of over 30% in size
Procedure, shortened: as §1

[9] = Quantitative High-Throughput drug screen in 47 multiple myeloma cell lines against the NCATS MIPE library collection: KMS11_JCRBsus cell viability assay (AID 1919873); also: nearly all actives have a fitted effect of over 50% in size
Procedure, shortened: as §1

[10] = Quantitative High-Throughput drug screen in 47 multiple myeloma cell lines against the NCATS MIPE library collection: KMS28BM_JCRB cell viability assay (AID 1919874); also: nearly all actives have a fitted effect of over 35% in size
Procedure, shortened: as §1
Potency is read from the fitted curve at half-maximal effect.

SMILES | Potency [1] | Potency [2] | Potency [3] | Potency [4] | Potency [5] | Potency [6] | Potency [7] | Potency [8] | Potency [9] | Potency [10] | viability (% of DMSO control) [4]
OC(c1cc(C(F)(F)F)nc2c(C(F)(F)F)cccc12)C1CCCCN1 (centres undefined) | 26.4 µM (active) | 14.8 µM (active) | 14.8 µM (active) | 20.9 µM (active) | 23.5 µM (active) | 13.2 µM (active) | 23.5 µM (active) | – | – | – | –
CC(C)Oc1cc(Nc2nc(N[C@@H](C)c3ccc(F)cn3)ncc2Cl)[nH]n1 | 7.43 µM (active) | 14.8 µM (active) | 7.43 µM (active) | 8.33 µM (active) | 6.62 µM (active) | 7.43 µM (active) | 16.6 µM (active) | inactive | – | – | –
CNC(=O)c1c(-c2ccc(F)cc2)oc2cc(N(CCO)S(C)(=O)=O)c(C3CC3)cc12 | 18.7 µM (active) | 20.9 µM (active) | – | – | – | – | – | – | – | – | –
Cc1cn([C@@H]2C[C@@H](O)[C@H](CO)O2)c(=O)[nH]c1=O | inactive | inactive | inactive | inactive | inactive | inactive | inactive | inactive | inactive | inactive | –
Cn1c(=O)c(-c2c(Cl)cccc2Cl)cc2cnc(Nc3cccc(C(=O)O)c3)nc21 | 0.187 µM (active) | 0.296 µM (active) | 0.235 µM (active) | – | inactive | 0.0469 µM (active) | – | inactive | inactive | inactive | 127% (active)
NC(N)=Nc1nc(CSCCC(N)=NS(N)(=O)=O)cs1 | 6.62 µM (active) | 14.8 µM (active) | 5.26 µM (active) | 9.35 µM (active) | 20.9 µM (active) | 14.8 µM (active) | – | inactive | – | – | –
Fc1ccc(C(c2ccc(F)cc2)N2CCN(CC=Cc3ccccc3)CC2)cc1 | 7.43 µM (active) | 9.35 µM (active) | 8.33 µM (active) | inactive | 5.26 µM (active) | 5.9 µM (active) | inactive | 16.6 µM (active) | – | – | –
C[C@@H]1O[C@@H](O[C@H]2CC[C@@]3(C)[C@H](CC[C@@H]4[C@H]3C[C@@H](O)[C@]3(C)[C@@H](C5=CC(=O)OC5)CC[C@]43O)C2)C[C@H](O)[C@@H]1O[C@H]1C[C@H](O)[C@H](O[C@H]2C[C@H](O)[C@@H](O)[C@@H](C)O2)[C@H](C)O1 (stereo in doubt) | 0.152 µM (active) | 0.0605 µM (active) | 0.136 µM (active) | 0.0959 µM (active) | 0.215 µM (active) | 0.108 µM (active) | 0.121 µM (active) | 0.215 µM (active) | 0.191 µM (active) | – | –
Cc1cccc(-c2[nH]c(C(C)(C)C)nc2-c2ccc3c(c2)OCO3)n1 | 2.96 µM (active) | 1.05 µM (active) | 0.743 µM (active) | 0.743 µM (active) | 1.18 µM (active) | 0.833 µM (active) | – | 16.6 µM (active) | 16.6 µM (active) | 16.6 µM (active) | –
CC1CNc2c(cccc2S(=O)(=O)N[C@@H](CCCN=C(N)N)C(=O)N2CC[C@@H](C)C[C@@H]2C(=O)O)C1 (some centres undefined) | 5.9 µM (active) | inactive | inactive | inactive | inactive | inactive | inactive | inactive | inactive | inactive | –
CCN(CCO)CCCOc1ccc2c(Nc3cc(CC(=O)Nc4cccc(F)c4)[nH]n3)ncnc2c1 | 16.6 µM (active) | 0.0418 µM (active) | inactive | 0.0743 µM (active) | inactive | inactive | inactive | inactive | inactive | 0.0372 µM (active) | –
CN1C(=O)C(Cc2c[nH]c3ccccc23)NC1=S (centres undefined) | inactive | inactive | 7.43 µM (active) | 2.96 µM (active) | inactive | 3.72 µM (active) | inactive | inactive | – | inactive | –
CC(C)CN(C[C@@H](O)[C@H](Cc1ccccc1)NC(=O)O[C@H]1CO[C@H]2OCC[C@H]21)S(=O)(=O)c1ccc(N)cc1 | 3.72 µM (active) | 16.6 µM (active) | 8.33 µM (active) | 13.2 µM (active) | inactive | 4.69 µM (active) | inactive | – | 9.35 µM (active) | – | –
Cc1ccc(S(=O)(=O)OCC(=O)Nc2ccc(C(=O)O)c(O)c2)cc1 | 3.72 µM (active) | 7.43 µM (active) | 16.6 µM (active) | 9.35 µM (active) | 20.9 µM (active) | 20.9 µM (active) | inactive | inactive | inactive | inactive | –
Nc1[nH]nc2nnc(-c3c(-c4ccccc4)nn4ccccc34)cc12 | 3.72 µM (active) | 6.62 µM (active) | 1.66 µM (active) | 4.18 µM (active) | 9.35 µM (active) | 7.43 µM (active) | inactive | inactive | 0.235 µM (active) | 0.166 µM (active) | –
Cc1cnc(Nc2cccc(CN3CCOCC3)c2)nc1Nc1cccc(S(=O)(=O)NC(C)(C)C)c1 | 1.18 µM (active) | 1.05 µM (active) | 2.96 µM (active) | 1.18 µM (active) | 1.87 µM (active) | 6.62 µM (active) | 9.35 µM (active) | – | – | – | –

SMILES | Potency [1] | Potency [2] | Potency [3] | Potency [4] | Potency [5] | Potency [6] | Potency [7] | Potency [8] | Potency [9] | Potency [10] | viability (% of DMSO control) [4]
O=C(CC12CC3CC(CC(C3)C1)C2)Nc1cccc2nc(NCCNCCO)ccc12 | 1.18 µM (active) | 2.96 µM (active) | 4.69 µM (active) | 3.32 µM (active) | 7.43 µM (active) | 7.43 µM (active) | – | – | – | – | –
COc1cc2ncnc(Nc3cc(Br)c(O)c(Br)c3)c2cc1OC | 0.0047 µM (active) | 0.0074 µM (active) | 0.0148 µM (active) | 0.526 µM (active) | 0.0833 µM (active) | 0.0332 µM (active) | – | 8.33 µM (active) | – | inactive | –
C=CC(=O)Nc1cccc(Sc2nc(Nc3ccc(N4CCN(C)CC4)cc3)ncc2Cl)c1 | 0.526 µM (active) | 1.05 µM (active) | – | – | – | – | – | – | – | – | –
COc1nc(C)cnc1NS(=O)(=O)c1cccnc1-c1ccc(-c2nnco2)cc1 | inactive | inactive | inactive | inactive | inactive | inactive | inactive | inactive | inactive | inactive | –
CNC(=O)c1ccc2c(C(=Nc3cccc(CN(C)C)c3)c3ccccc3)c(O)[nH]c2c1 | 16.6 µM (active) | 14.8 µM (active) | 16.6 µM (active) | 16.6 µM (active) | 18.7 µM (active) | 16.6 µM (active) | inactive | 13.2 µM (active) | – | 8.33 µM (active) | –
O=S(=O)(NCCNCC=Cc1ccc(Br)cc1)c1cccc2cnccc12 | 2.64 µM (active) | 5.26 µM (active) | 5.26 µM (active) | 7.43 µM (active) | 16.6 µM (active) | 16.6 µM (active) | – | 20.9 µM (active) | 16.6 µM (active) | 16.6 µM (active) | –
Cc1[nH]c(C=C2C(=O)Nc3ccc(S(=O)(=O)N(C)c4cccc(Cl)c4)cc32)c(C)c1C(=O)N1CCN(C)CC1 | 9.35 µM (active) | 11.8 µM (active) | 13.2 µM (active) | 11.8 µM (active) | 16.6 µM (active) | 14.8 µM (active) | 20.9 µM (active) | 23.5 µM (active) | 11.8 µM (active) | 16.6 µM (active) | –
CCCCCCCCCCCCCC(=O)N[C@H](CO)[C@H](O)c1ccc([N+](=O)[O-])cc1 | 23.5 µM (active) | 20.9 µM (active) | 26.4 µM (active) | 18.7 µM (active) | 26.4 µM (active) | 20.9 µM (active) | inactive | – | 23.5 µM (active) | – | –
Cc1ccc(NC(=O)Nc2cc(C(F)(F)F)ccc2F)cc1Nc1ccc2c(c1)NC(=O)C2=Cc1ccc[nH]1 | 5.26 µM (active) | 6.62 µM (active) | 5.26 µM (active) | 8.33 µM (active) | 4.18 µM (active) | 3.32 µM (active) | – | – | – | – | –
CN1CCC(COc2cnc(-c3cccc(Cn4nc(-c5cccc(C#N)c5)ccc4=O)c3)nc2)CC1 | 0.0332 µM (active) | 0.332 µM (active) | 0.59 µM (active) | 0.526 µM (active) | 1.05 µM (active) | 0.372 µM (active) | inactive | inactive | – | inactive | –
NS(=O)(=O)c1ccc(Nc2nc(OCC3CCCCC3)c3[nH]cnc3n2)cc1 | 2.96 µM (active) | 2.64 µM (active) | 16.6 µM (active) | 11.8 µM (active) | 16.6 µM (active) | 10.5 µM (active) | – | – | – | – | –
CC1(C)C(N(O)C(=O)Nc2ccc(Cl)cc2)N(c2ccc(Cl)cc2)C(=O)N1CC(=O)NN=CC=Cc1ccc([N+](=O)[O-])o1 (centres undefined) | 10.5 µM (active) | 8.33 µM (active) | 8.33 µM (active) | 13.2 µM (active) | 6.62 µM (active) | 9.35 µM (active) | 18.7 µM (active) | 11.8 µM (active) | 6.62 µM (active) | 8.33 µM (active) | –
CCNC(=O)CCCC=CC[C@@H]1[C@H](C=CC(O)CCc2ccccc2)[C@@H](O)C[C@@H]1O (some centres undefined) | inactive | inactive | inactive | inactive | inactive | inactive | – | 16.6 µM (active) | – | 3.32 µM (active) | –
CC1(C)[C@H]2CC[C@]3(C)[C@@H](C(=O)C=C4[C@@H]5C[C@@](C)(C(=O)O)CC[C@]5(C)CC[C@]43C)[C@@]2(C)CC[C@@H]1O | inactive | inactive | inactive | inactive | inactive | inactive | inactive | inactive | inactive | inactive | –
CCN(CC)CCCCNc1nc2cc(Cl)c(Cl)cc2nc1-c1ccc(-c2cccs2)s1 | 8.33 µM (active) | 8.33 µM (active) | 8.33 µM (active) | 9.35 µM (active) | 9.35 µM (active) | 8.33 µM (active) | 10.5 µM (active) | 10.5 µM (active) | 8.33 µM (active) | 7.43 µM (active) | –
CCOC(=O)N1CCN([N+]([O-])=NOc2cc(ON=[N+]([O-])N3CCN(C(=O)OCC)CC3)c([N+](=O)[O-])cc2[N+](=O)[O-])CC1 | 4.69 µM (active) | 4.18 µM (active) | 6.62 µM (active) | 8.33 µM (active) | 2.96 µM (active) | 6.62 µM (active) | 18.7 µM (active) | 9.35 µM (active) | 5.9 µM (active) | 7.43 µM (active) | –
